Measurements reported in PubChem BioAssay (NCATS).
Unmarked numbers belong to inactive results. Active and inactive are the calls of the source. Calls come from the whole dose curve; as a rule, active = well fitted curve in the direction sought with a large enough effect; inconclusive = small, poorly fitted or top-dose-only effect, or effect the other way, or another doubt; inactive = no such curve, though single readings can be large or run the other way.

Assay: Inducers of the Endoplasmic Reticulum Stress Response (ERSR) in human glioma: Validation (AID 504836); note: 0% is about no effect
Conditions: human glioma cells, ER stress response reporter; series mostly up to 38.3 µM; activation: at the top concentration
How it was run: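 Stably transfected U87-MG glioma cells carrying a GRP78-based luciferase sensor; 16 h compound incubation. Luminescence end-point read 10 min after Bright-Glo addition at room temperature.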

Question: For CCN(CC)CC#CCOC(=O)C(O)(c1ccccc1)C1CCCCC1 (configuration not stated), which “activation” value is on record?
Answer: -2.55%

Question: Which “activation” value does the source give for CC[N+](CC)(CC)CCOc1cccc(OCC[N+](CC)(CC)CC)c1OCC[N+](CC)(CC)CC here?
Answer: -5.57%

Question: With CC(=O)OC(C)C[N+](C)(C)C (configuration not stated) as the molecule, how does the “activation” value read?
Answer: -1.78%

Question: For C[N+](C)(C)CCOC(N)=O, which “activation” value is on record?
Answer: 2.42%

Question: Which “activation” value does the source give for C1COC(NC(C2CC2)C2CC2)=N1 here?
Answer: -5.11%

Question: Which “activation” value does the source give for C[C@](N)(Cc1ccc(O)cc1)C(=O)O here?
Answer: 0.788%

Question: For CCO/C([O-])=N/c1c[n+](N2CCOCC2)no1, which “activation” value is on record?
Answer: 0.993%

Question: With NCCCCCC(=O)O as the molecule, how does the “activation” value read?
Answer: -1.03%

Question: With Cc1scc2c1N(C(=O)CN1CCN(C)CC1)c1ccccc1NC2=O as the molecule, how does the “activation” value read?
Answer: -0.791%

Question: Which “activation” value does the source give for Clc1ccc2nsnc2c1NC1=NCCN1 here?
Answer: -4.09%

Question: Which “activation” value does the source give for Cc1nc2ccccn2c(=O)c1CCN1CCC(C(=O)c2ccc(F)cc2)CC1 here?
Answer: -0.871%

Question: For CCN1CCCC1CNC(=O)c1cc(S(=O)(=O)CC)c(N)cc1OC (configuration not stated), which “activation” value is on record?
Answer: -3.25%

Question: For Cn1c(=O)c2[nH]cnc2n(C)c1=O, which “activation” value is on record?
Answer: -0.235%

Question: Which “activation” value does the source give for Nc1ccn([C@@H]2O[C@H](CO)[C@@H](O)C2O)c(=O)n1 (some centres not stated) here?
Answer: -4.08%

Question: Which “activation” value does the source give for COc1cc(NS(C)(=O)=O)ccc1Nc1c2ccccc2nc2ccccc12 here?
Answer: -3.07%

Question: With CC(C)C[C@H]1C(=O)N2CCC[C@H]2[C@]2(O)O[C@](NC(=O)[C@@H]3C=C4c5cccc6[nH]c(Br)c(c56)C[C@H]4N(C)C3)(C(C)C)C(=O)N12 as the molecule, how does the “activation” value read?
Answer: 2.76%

Question: For C[N+](C)(C)CCCCCC[N+](C)(C)C, which outcome is on record?
Answer: inactive

Question: Which “activation” value does the source give for NC(=O)c1cnccn1 here?
Answer: -2.75%

Question: Which “activation” value does the source give for CC(=O)N1CCN(c2ccc(OC[C@H]3CO[C@](Cn4ccnc4)(c4ccc(Cl)cc4Cl)O3)cc2)CC1 here?
Answer: -1.15%

Question: With CN1C(C(=O)Nc2ccccn2)=C(O)c2ccccc2S1(=O)=O as the molecule, how does the “activation” value read?
Answer: -0.518%

Question: With C=CC(N)CCC(=O)O (configuration not stated) as the molecule, how does the “activation” value read?
Answer: -3.31%

Question: Which “activation” value does the source give for CC(C)NCC(O)c1ccc(NS(C)(=O)=O)cc1 (configuration not stated) here?
Answer: -2.63%

Question: Which “activation” value does the source give for CCN(CC)CCNC(=O)c1cc(S(C)(=O)=O)ccc1OC here?
Answer: -1.39%

Question: For CC(C)(C)NCC(O)c1cc(O)cc(O)c1 (configuration not stated), which “activation” value is on record?
Answer: 2.91%

Question: With OCCN1CCN(CC/C=C2/c3ccccc3Sc3ccc(C(F)(F)F)cc32)CC1 as the molecule, how does the “activation” value read?
Answer: -4.59%

Question: With CCN(CC)CCNC(=O)c1ccc(N)cc1 as the molecule, how does the “activation” value read?
Answer: -0.55%

Question: Which “activation” value does the source give for CO[C@@]1(NC(=O)CSCC#N)C(=O)N2C(C(=O)O)=C(CSc3nnnn3C)CS[C@@H]21 here?
Answer: -1.98%

Question: Which “activation” value does the source give for CC(C)(C)NC[C@H](O)COc1nsnc1N1CCOCC1 here?
Answer: -4.42%

Question: Which “activation” value does the source give for COc1ccc2cc([C@H](C)C(=O)O)ccc2c1 here?
Answer: -4.06%

Question: Which “activation” value does the source give for N[C@@H](COP(=O)(O)O)C(=O)O here?
Answer: -0.864%

Question: For CCN1CCC[C@H]1CNC(=O)c1c(O)c(Cl)cc(Cl)c1OC, which “activation” value is on record?
Answer: -0.76%

Question: For CCCCCN(C)CCC(O)(P(=O)(O)O)P(=O)(O)O, which “activation” value is on record?
Answer: -4.53%
